aSyn 5UTR act = Activators working through SNCA 5'UTR binding (MLPCN) | alpha-synuclein 5'UTR reporter, activators screen | activity score, % (tested at 7.5 µM), hits read low | 300,000 tested, 7.1% active | AID 1814; in the data active means activity score below about -60%
* = called active by the depositor. Only a sample is shown.

SMILES	aSyn 5UTR act
Cc1cc(C)c2c(N)c(-c3nc4ccccc4[nH]3)sc2n1	-130.8*
CN1CCN(c2ccc(NC(=O)CSc3ccccc3)cc2F)CC1	-107.2*
O=C(Nc1cccnc1Cl)c1ccc(Cl)cc1	-147.8*
COc1ccc(OCc2cc(C(=O)N(C)Cc3nnc(C)o3)no2)c(Cl)c1	-120.8*
CCc1cc(C(=O)Nc2ccc(C)cc2Br)cs1	-255.2*
O=C(O)c1ccc(Nc2nc(-c3ccccc3)cs2)cc1	-113.9*
CC(C)NC(=O)c1ccccc1NC(=O)/C=C/c1cccc([N+](=O)[O-])c1	63.0
Cc1ccc(C(=O)Nc2ccc(N3CCOCC3)nc2)cc1	-71.3*
Cc1cccc(/C(N)=N/OC(=O)c2cccs2)c1	-105.5*
Cc1ccc(S(=O)(=O)Nc2nc3ccccc3nc2NCc2ccco2)cc1	-180.4*
Cn1cc(/C=N/n2cnc3scc(-c4ccc(Cl)cc4)c3c2=O)c2ccccc21	87.0
COc1ccc(CCNC(=O)C(=O)NCc2ccccc2)cc1OC	-81.9*
O=C(Nc1nnc(C2CC2)o1)c1ccc(S(=O)(=O)N2CCCc3ccccc32)cc1	63.1
O=C(N/N=C/c1ccccc1C(F)(F)F)c1ccc(O)cc1	-134.8*
Cc1ccc(NC(=O)/C=C/c2ccco2)nc1	-63.5*
COc1ccc(-c2nnc(NC(=O)c3ccco3)s2)cc1	-121.7*
Cc1ccccc1NC(=O)N1CCCC(c2nc(-c3ccc(C(C)C)cc3)no2)C1 (centres undefined)	-205.0*
Cc1ccc(C(=O)Nn2cnc3ccccc3c2=O)cc1C	-114.5*
COc1ccccc1NC(=O)c1ccc2[nH]c(C)c(C)c2c1	-145.3*
COc1ccccc1OCCCOc1ccc(C)cc1Br	-138.8*
O=C(Nc1ccc(-n2cnnn2)cc1)c1cn2ccccc2n1	-88.5*
O=C(CCl)Oc1ccc2occ(C(=O)c3cccs3)c2c1	-193.4*
CC1CCN(C(=O)CNC(=O)c2ccc(Cl)cc2Cl)CC1	-81.0*
O=C(NNC1=NCCCCC1)Nc1cccc(Cl)c1	-135.9*
N/C(=N\OC(=O)c1ccccc1Cl)c1cccc([N+](=O)[O-])c1	-66.9*
SMILES	aSyn 5UTR act
CCCN=Cc1sc2ccc(OCC)cc2c1O	-126.5*
O=C(c1cc(COc2ccc(F)cc2Cl)on1)N1C[C@H]2CC[C@H]1C2	-163.6*
CC(=O)c1cc(C#N)c(SCc2ccccc2C#N)nc1C	-97.1*
CCOC(=O)COn1c(=O)c(-c2ccc(C)cc2)[n+]([O-])c2ccccc21	-135.9*
CCOc1ccc(S(=O)(=O)N/N=C2/CC(c3ccccc3)Oc3ccccc32)cc1 (centres undefined)	-66.0*
COc1ccc(-c2nnc(SCC(=O)c3ccc[nH]3)n2-c2ccccc2)cc1	-70.2*
C[C@H]1C=CC(=O)O[C@H]1c1ccccc1	-142.4*
C=CCn1c(=S)[nH]c2nc3c(cc2c1=O)CCCC3	-92.3*
CCC(=O)NC(c1ccc(C)cc1)c1ccc2cccnc2c1O (centres undefined)	80.9
O=C(Oc1ccc2ccc(O)cc2c1)c1ccccc1Cl	-128.4*
COc1ccc2c(c1)[nH]c1c(=O)n(Cc3ccco3)cnc12	-65.4*
C/C(=N\NC(=O)c1ccc2c(c1)OCO2)c1ccc(O)cc1	-64.5*
O=C(Nc1ccc(Br)cn1)c1ccc(Cl)s1	-167.0*
N/C(=N\OC(=O)c1cccs1)c1ccc(Cl)cc1	-104.0*
COc1ccc(-c2ccc(-c3noc(C)n3)c(OC)n2)cc1	-145.9*
CN(C)CC(C(=O)c1ccccc1)c1ccccc1 (centres undefined)	-170.8*
Cc1cccc(Nc2nc(-c3ccc(F)cc3)cs2)n1	-136.9*
CC(=O)Nc1ccc(-c2nc3cc(Cl)ccc3o2)cc1	-73.3*
COc1cccc(-c2cc(C(=O)N3CCCCC3C)no2)c1 (centres undefined)	-161.9*
O=[N+]([O-])c1cc(Cl)cc(/C=N/Nc2nc3ccccc3s2)c1O	-77.7*
CCCc1cc(C(=O)Nc2ccc(C)cc2)no1	-103.6*
COc1ccc(-c2csc(Nc3ccc(C)cn3)n2)cc1OC	-120.0*
C#CC[N+](C)(C)CCCCCCCCCC	75.3
CC(C)Sc1nc(N)nc(-c2cccs2)c1C#N	-145.6*
c1ccc(CCc2nc3ccccc3[nH]2)cc1	-120.2*
SMILES	aSyn 5UTR act
CCOC(=O)Cn1c(S(=O)(=O)Cc2ccccc2Cl)nc(-c2ccccc2)c1-c1ccccc1	54.3
COc1ccc(C(=O)C(CCC(CNC(C)(C)C)C(=O)c2ccc(OC)cc2)CNC(C)(C)C)cc1 (centres undefined)	65.5
Fc1ccc2nc(Nc3nc4cc5c(cc4s3)OCCO5)sc2c1	-127.5*
Cc1ccc(Cn2nc(C)c(NC(=O)c3cc(-c4ccc5c(c4)OCO5)on3)c2C)cc1	42.7
O=C(CSc1nnc(-c2ccccc2Cl)o1)N1CCOCC1	-124.1*
Clc1ccc(OCc2nc3ccccc3[nH]2)cc1	-139.2*
Fc1ccc(-c2csc(/C=C/c3ccc4c(c3)OCO4)n2)cc1	-185.5*
CCOc1cc(/C=N\Nc2nc(Nc3ccccc3)nc(N3CCOCC3)n2)ccc1OC(=O)c1ccco1	-90.9*
CC(C)c1ccc(NC(=O)COc2ccc(F)cc2C(=O)c2cnn(-c3ccccc3)c2)cc1	-114.7*
O=C(Cc1ccc(O)cc1)NC1CCCCCC1	-119.1*
O=C(Nc1nnc(Cc2ccccc2)s1)c1ccccc1	-159.6*
CCC(=O)Nc1nc(-c2ccccc2)ns1	-211.3*
COc1ccc(NC(=O)Nc2ccc3[nH]ccc3c2)cc1	-112.4*
CCN(C(=O)c1cc2c(=O)n3ccccc3nc2n1C)C1CCCCC1	-74.8*
COc1cccc(Nc2ccc(C(=O)O)cc2N)c1	-118.0*
CCc1ccc(C(=O)NC(=S)Nc2ccc3c(c2)OCCO3)cc1	-128.2*
CN(C)c1ccc(N=C/C=C2\N(C)c3ccccc3C2(C)C)cc1	-114.4*
Cn1c(-c2ccccc2)cnc1N	-121.9*
COCCn1c(C)cc(C(=O)CN2C(=O)NC3(CCCCCCC3)C2=O)c1C	-99.2*
CC(=O)c1sc2c(c1OC(=O)c1ccc(Cl)cc1Cl)c(=O)n(-c1ccccc1)c(=S)n2-c1ccccc1	100.6
Cc1ccc(CNc2ccc(N3CCOCC3)cc2)cc1	-107.5*
CCN(CC)c1ccc(/C=N/n2c(-c3ccccc3Br)n[nH]c2=S)cc1	77.5
N#C/C(=N\Nc1cccc(C(F)(F)F)c1)C(=O)c1ccsc1	-108.7*
O=C(CSc1ccccc1)Nc1nc2ccccc2[nH]1	-132.0*
N/C(=N\OC(=O)c1cc(Cl)ccc1Cl)c1ccccn1	-122.1*
SMILES	aSyn 5UTR act
CCCCNC(=S)Nc1ccc(-c2nc3ccc(C)cc3s2)cc1	-158.7*
CN1CCN(Cc2cc(COCc3ccccc3)c3cccnc3c2O)CC1	99.4
CC(=O)Nc1ccc(SCC(=O)c2cc(C)n(Cc3cccs3)c2C)cc1	68.4
COc1ccc(/C=C/C(=O)c2ccc([N+](=O)[O-])o2)cc1	-61.7*
COc1ccc(Cn2c(SCc3cc(C)ccc3C)nc3cc(OC)c(OC)cc3c2=N)cc1	54.8
COc1ccccc1C(=O)Nc1nnc(-c2ccco2)s1	-167.9*
CCc1cc2cc(C(=O)Nc3ccc(C)cc3)sc2s1	-89.7*
COc1ccc(/C=C/c2nc3ccccc3n2C)cc1	108.8
Cc1csc(NC(=O)c2ccc(COc3ccccc3)o2)n1	-136.3*
Cc1ccnc(NC(=O)c2ccc(Cl)c(S(=O)(=O)N3CCCC3)c2)c1	-131.6*
Oc1sc(C=Nc2ccc(F)cc2)c2ccccc12	-227.2*

Source: PubChem BioAssay (Broad Institute)
